HSF1 inh = HSF1 inhibitors in luciferase reporter cells, primary screen, cell-based, NIH3T3, luminescence. NIH3T3-HGL HSE-luciferase, MG132-induced, luminescence 8 h; active compounds read low. 300,000 compounds, 0.77% hits. activity change, negative = inhibition, % at 7.5 µM (by protocol). AID 2098, 2009;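 active = more than half of replicate wells show activity change below -50%, luminescence cut by over half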;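 also: luciferase reports HSF-1 transcriptional activity via heat shock element; 0% = median of DMSO wells and -100% = zero luminescence signal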
SMARCA2 activ = SMARCA2 (BRM) function activators, primary screen, cell-based, luminescence, high throughput; MG213 cells, MMTV-luciferase reporter, dexamethasone, overnight; AID 652017, 2013; activation, % at 9.1 µM; 370,000 compounds, 1% hits; in the data active = activation above about 7.8%;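 also: 0% = vehicle wells and 100% = reference activator wells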
HSP90 refold inh = HSP90 inhibitors, primary screen, cell lysate, luminescence | Heat shock protein HSP 90 (rabbit reticulocyte lysate; luciferase refolding) | Rabbit reticulocyte lysate, luciferase refolding luminescence, 3 h | inhibition, % at 5.6 µM | 290,000 compounds, 0.91% hits;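 active = inhibition above the screen-wide mean plus 3 SD, computed separately per campaign, cut at about 16% in these data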;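 also: 0% = DMSO wells and 100% = 60 µM geldanamycin wells; inhibitors lower the luminescence because luciferase stays unfolded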
AI-2 QS mod = Vibrio harveyi AI-2 quorum sensing modulators, primary screen, JMH597 strain, luminescence/OD600 ratio | Vibrio harveyi JMH597 AI-2 luminescence/OD600 ratio, 9 h; active compounds read low; strain lacks LuxN and CqsS sensors; 0 = neutral-control median | 300,000 compounds, 0.4% hits | AID 2094, 2009 | activity change, % at 7.5 µM; in the data active = activity change below about -75%, passing the limit was not always enough;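 also: luminescence divided by OD600 gain over 9 h not by final OD600 alone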
PG9 binder = binders of HIV-1 gp120 antibody PG9, primary screen, biochemical, TR-FRET; HIV-1 gp120 / PG9 antibody interaction; TR-FRET gp120-PG9 antibody binding; inhibition, % at 6.7 µM; 360,000 compounds, 0.43% hits; AID 624416, 2012; in the data active = inhibition above about 8.5%
GAA850 FXN act = FXN promoter activators, primary screen, cell-based, luciferase luminescence, HEK293 lucGAA850; HEK293 lucGAA850 FXN promoter luciferase reporter, 24 h; percent of 10 µM SAHA response; activation, % at 6 µM; 360,000 compounds, 0.56% hits; AID 540364, 2011;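 active = activation above the average of all compounds screened plus 3 SD, cutoff fixed separately per campaign, cut at about 7.5% in these data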;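 also: 0% = DMSO wells and 100% = 10 µM SAHA wells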
Starred values were filed as active, the others as inactive. Compounds with a hit are over-represented: about 3.4% of the library has one in this group of screens.

Screening Cc1[nH]c2ccc(-c3nnc(SCC(=O)c4ccc(F)cc4)o3)cc2c1C returned HSF1 inh -60*, SMARCA2 activ 12*, HSP90 refold inh 0, AI-2 QS mod 27, PG9 binder 2 and GAA850 FXN act 0.
O=C(Nc1ccc(Cc2ccncc2)cc1)c1ccco1 was read as HSF1 inh 7, SMARCA2 activ 3, HSP90 refold inh 2, AI-2 QS mod -82*, PG9 binder 1 and GAA850 FXN act 3.
Screening CC(C)N(C(=O)[C@H]1C[C@H](CC(=O)NCc2ccco2)C(=O)N2CCc3c([nH]c4cc(CCC(=O)N(C)C)ccc34)[C@]12C)C(C)C returned SMARCA2 activ 7.9*, PG9 binder -2 and GAA850 FXN act -4.
For COc1cc2nc(NC(=O)c3ccccc3)sc(=O)c2cc1OC the results were HSF1 inh 3, SMARCA2 activ -1, HSP90 refold inh 1, AI-2 QS mod 7, PG9 binder 25* and GAA850 FXN act 1.
CSc1ncccc1C(=O)OCC(=O)c1ccc(S(=O)(=O)N2CCCCC2)cc1 was read as HSF1 inh -4, SMARCA2 activ -2, AI-2 QS mod 22, PG9 binder 1 and GAA850 FXN act 1.
COc1cccc(C(=O)Nc2nnc(-c3cccs3)o2)c1 was read as HSF1 inh 10, SMARCA2 activ 0, HSP90 refold inh 4, AI-2 QS mod -84*, PG9 binder -3 and GAA850 FXN act 2.
Screening Nc1ncnc2c(C3OC(CO)C(O)C3O)c[nH]c12 (stereo unspecified) returned HSF1 inh 91*, SMARCA2 activ -10, PG9 binder -1 and GAA850 FXN act -15.
`COc1ccc(-c2nn(-c3ccccc3)cc2/C=C(\CC(=O)O)c2nc3ccccc3s2)cc1OC` gave HSF1 inh -70*, SMARCA2 activ 2, HSP90 refold inh -2, AI-2 QS mod 25, PG9 binder 2 and GAA850 FXN act 5.
Screening CCc1c(C2CC2)ncn1Cc1cccc(-c2ccccc2)c1 returned SMARCA2 activ -6 and PG9 binder -1.
For CC(CNC(=O)[C@@H](Cc1ccccc1)NC(=O)[C@H]1O[C@@H](n2cnc3c(=O)[nH]c(N)nc32)[C@H](O)[C@@H]1O)c1ccccc1 (stereo partly specified) the results were SMARCA2 activ 0 and PG9 binder -1.
For COc1cccc(-c2cc(=O)[nH][nH]2)c1 the results were HSF1 inh 10, SMARCA2 activ -1, HSP90 refold inh 15, AI-2 QS mod 14, PG9 binder -4 and GAA850 FXN act 2.
`COc1ccc(NC(=O)Nc2nc3ccccc3s2)cc1` gave HSF1 inh 19, SMARCA2 activ 5, HSP90 refold inh 0, AI-2 QS mod 9, PG9 binder -1 and GAA850 FXN act 2.
CCN(CC)CCOC(=O)c1ccc(N)cc1 was read as HSF1 inh -78*, SMARCA2 activ -3, HSP90 refold inh -5, AI-2 QS mod 17, PG9 binder -3 and GAA850 FXN act 3.
O=C(Cc1cccs1)Nc1ccccc1 was read as HSF1 inh 0, SMARCA2 activ 0, HSP90 refold inh -5, AI-2 QS mod 10, PG9 binder -3 and GAA850 FXN act 2.
`CCCN1C(=O)C2(/C(=C(\O)c3ccc4c(c3)OCCO4)C(=O)C(=O)N2CCCOC)c2ccccc21` (stereo unspecified) gave HSP90 refold inh 0 and GAA850 FXN act -1.
`O=C(NCc1ccccc1)c1cccc(COc2ccccc2Cl)c1` gave HSF1 inh -38, SMARCA2 activ 3, HSP90 refold inh 17*, AI-2 QS mod 18, PG9 binder 1 and GAA850 FXN act 4.
For CCOc1ccc2oc(=O)cc(C)c2c1 the results were HSF1 inh 2, SMARCA2 activ 1, HSP90 refold inh 2, AI-2 QS mod 5, PG9 binder 0 and GAA850 FXN act 3.
`CC(C)(C)c1nc(N2CCN(C(=O)c3ccco3)CC2)c2nnn(Cc3ccccc3)c2n1` gave HSF1 inh -70*, SMARCA2 activ -2, HSP90 refold inh 1, AI-2 QS mod 55, PG9 binder 2 and GAA850 FXN act 3.
For COC(=O)[C@]12C[C@H](CC(=O)NCc3cccc4ccccc34)C(=O)N(Cc3ccccc3)C1=C[C@H](C(C)C)O[C@@H]2C1CC1 the results were SMARCA2 activ -8 and PG9 binder 0.
`COc1ccccc1OCC(O)Cn1c(Br)nc2c1c(=O)[nH]c(=O)n2C` (stereo unspecified) gave SMARCA2 activ 1, HSP90 refold inh 5, AI-2 QS mod 20, PG9 binder -1 and GAA850 FXN act -2.
Screening CC1(C(=O)NCc2ccccc2Br)CCN1Cc1ccc(-c2ccccn2)cc1 (stereo unspecified) returned SMARCA2 activ -9, PG9 binder -3 and GAA850 FXN act -1.
O=C(COC(=O)c1n[nH]c2ccccc12)c1cccc(Br)c1 was read as HSF1 inh 17, SMARCA2 activ 2, HSP90 refold inh -1, AI-2 QS mod -92*, PG9 binder 0 and GAA850 FXN act 1.
Screening CCN(CC)c1ccc(CNc2nc3ccccc3n2CCN2CCOCC2)cc1 returned HSF1 inh -60*, SMARCA2 activ -3, HSP90 refold inh 4, AI-2 QS mod 9, PG9 binder -2 and GAA850 FXN act 0.
Screening COCCN1C(=O)CCC1(C)C(=O)NC1CCCCC1 (stereo unspecified) returned SMARCA2 activ -1 and PG9 binder 0.
Screening COC(=O)[C@]12C=CCN1[C@@H](c1ccc(OC)c(OC)c1)c1c(c3ccccc3n1S(=O)(=O)c1ccc(C)cc1)C2 returned SMARCA2 activ -3.
`O=C(c1ccncc1)N(Cc1cc2ccccc2[nH]c1=O)C1CCCCC1` gave HSF1 inh -2, SMARCA2 activ 5, HSP90 refold inh -3, AI-2 QS mod 7, PG9 binder -2 and GAA850 FXN act -2.
Cc1cccc(C(=O)NC(=S)NNC(=O)Cc2ccccc2)c1 was read as HSF1 inh 5, SMARCA2 activ -1, HSP90 refold inh 5, AI-2 QS mod -91*, PG9 binder 0 and GAA850 FXN act 1.
Screening O=C(Nc1ccc(C(=O)N2CCCCC2)cc1)c1ccccc1 returned SMARCA2 activ 6, PG9 binder -1 and GAA850 FXN act 4.
For c1ccc(-c2nc3ccccc3[nH]2)cc1 the results were HSF1 inh -61*, SMARCA2 activ 6, HSP90 refold inh -4, AI-2 QS mod 30, PG9 binder 0 and GAA850 FXN act 3.
Screening COc1cc(SC)ccc1C(=O)NC(C)C returned HSF1 inh -6, SMARCA2 activ -1, HSP90 refold inh 0, AI-2 QS mod 11, PG9 binder -1 and GAA850 FXN act 0.

Compound activity as filed in PubChem.
